The source of these data is PubChem BioAssay AID2685 (National Center for Advancing Translational Sciences (NCATS), 2010).

Out of some 320,000 compounds screened, about 2,100 (0.66%) were called active. Not shown: some 53% with an inconclusive outcome. The call rests on the fitted dose curve; in most records, active means well fitted inhibition curve with a large enough effect in the signal ratio, with a control signal flat (not every such curve was filed as active); inconclusive means small, poorly fitted or top-dose-only effect, or effect the other way, or a change in a side signal; inactive means flat fitted curve, though single readings scatter; the % refers to the signal ratio. Shown is part of a subset that was picked to be rich in actives.
Potency means the concentration at half of the fitted maximal effect.

The nature of this assay: qHTS Assay for Lipid Storage Modulators in Drosophila S3 Cells.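 On cell number change: cells counted by Cell Tracker Red CMTPX staining in the red channel.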 On lipid storage change, negative = inhibition: on the % scale 0 is the no-effect control and ±100 the full control effect. The conditions noted are these: BODIPY lipid droplet fluorescence, 18-24 h, cells fed with added oleic acid; cell number change: measured here: cell count max response; series mostly up to 46.1 µM; lipid storage change, negative = inhibition: at the top concentration. An excerpt: NIH Molecular Libraries Probe Production Centers Network [MLPCN] NIH Chemical Genomics Center [NCGC] MLPCN Grant: 1 R03 MH085686-01 Assay Submitter (PI): Beller, Mathias; Max-Planck-Institut fur Biophysikalische Chemie NCGC Assay Overview: Storing lipids as a reservoir for energy or the anabolism of elementary metabolites is a common feature of probably all cells and is conserved from bacteria to humans. The universal cellular lipid storage organelle is the so-called lipid storage droplet (LD). Although ubiquitous, LDs share a simple structure composed of a hydrophobic core that harbors the storage lipids, which is shielded by a droplet-specific phospholipid monolayer to which proteins are attached. The current model of LD biogenesis involves an incorporation of the lipid core into the membrane leaflets of the endoplasmic reticulum (ER) followed by a subsequent budding-like maturation of a LD, which ultimately pinches off. Once released, LD volume can increase by localized lipogenesis or fusion of existing droplet. Storage lipids are re-mobilized enzymatically by lipase activity. Lipase regulation in the adipocyte is heavily studied and involves multiple components including catecholamine signaling, the LD-associated proteins Perilipin and comparative gene identification (CGI-58) and at least two lipases named hormone sensitive lipase (HSL) and adipocyte triglyceride lipase (ATGL). LD regulation outside of the adipocyte is poorly understood and only few components are known. However, there is an urgent need to learn more about ectopic fat depots as mislocalized storage of lipids, for example in the liver or muscle, is an eminent health problem associated with insulin resistance or the metabolic syndrome. We developed a laser-scanning cytometer assay to enable 1,536-well screening and combined the results of the small molecules screen with an RNAi database based on lipid storage.
Triacsin C (Sigma-Aldrich T-4540), an inhibitor of long-chain fatty acyl CoA synthetase that blocks synthesis of triglycerides, was used as a positive control for lipid under-storage. A total of 23 nL of compound solution of different concentrations were transferred to the assay plates using a Kalypsys pin tool equipped with a 1,536-pin array containing 10-nL slotted pins (FP1S10, 0.457-mm diameter, 50.8 mm long; V&P Scientific). One microliter of oleic acid (400 uM) was added, and the plate was lidded with stainless steel rubber gasket lined lids containing pinholes. […] Fluorescence was detected by excitation of the fluorophores with a 488-nm laser on an Acumen Explorer (TTP Lab Tech). The total intensity in channel 2 (500-530 nm) reflected lipid droplet accumulation. Cells were detected using channel 3 (575-640 nm) with 5-um width and 100-um depth filters. The ratio of the number of objects in PMT channel 2 over the number of objects in PMT channel 3 was also calculated. Percent activity was computed relative to an internal control (100% inhibited lipid droplet deposition due to the presence of 20 uM Triacsin C), which was added to 32 wells/plate.
(qHTS replaces the single test concentration by a dilution series.)
In the case of `CC1CN(C(=O)c2ccc(COc3ccccc3Br)o2)CC(C)O1` (stereo unspecified), the “lipid storage change, negative = inhibition” value is 15.9% (inactive) and the cell number change is 21.6%.

In the case of `CC(=O)c1c(C)nn(-c2ccccc2)c1C`, the “lipid storage change, negative = inhibition” value was 7.42% (inactive) and the cell number change worked out at 16.2%.

`O=C1C(Cl)=C(N2CCCC2)C(=O)N1c1ccccc1F`: the Potency was 1.46 µM (active) and the cell number change was 2.93%.

As for `Cn1c(N)c(C(=O)/C=C/c2ccccc2)c(=O)[nH]c1=O`, the “lipid storage change, negative = inhibition” value was 10.4% (inactive) and the cell number change was 12.4%.

For `CC1(C)COCN1C(=O)c1ccc(C#N)cc1`, the “lipid storage change, negative = inhibition” value was -2.88% (inactive) and the cell number change worked out at 5.63%.

For the compound `CC1=C(C(=O)N(C)C)C(c2ccc(N3CCOCC3)cc2)NC(=O)N1` (stereo unspecified), the “lipid storage change, negative = inhibition” value was 10.6% (inactive).

Regarding `O=C(/C=C/c1cccnc1)c1ccc([N+](=O)[O-])cc1`, the “lipid storage change, negative = inhibition” value is -21.5% (inactive) and the cell number change turned out to be 10.1%.

For `Cc1ccc2ncnc(Nc3cccc(C(=O)O)c3)c2c1`, the “lipid storage change, negative = inhibition” value is -2% (inactive) and the cell number change is -1.09%.

Turning to `CCOC(=O)C1CCN(C(=O)c2ccc(N(C)S(=O)(=O)c3ccc(OC)cc3)cc2)CC1`, the “lipid storage change, negative = inhibition” value is -25.7% (inactive) and the cell number change turned out to be -4.35%.

`CC(=O)NC(Cc1ccccc1F)C(=O)NC1CCN(C(=O)NCc2ccccc2)CC1` (stereo unspecified): the Potency is 6.51 µM (active) and the cell number change is -14.1%.

Turning to `CCn1cc(CN2CCC(n3nccc3NC(=O)c3ccc(OC)cc3)CC2)cn1`, the “lipid storage change, negative = inhibition” value was 3.07% (inactive) and the cell number change turned out to be -5.94%.

Regarding `CC1CCCCN1C(=O)/C(=C\c1ccccc1)c1ccccc1` (stereo unspecified), the “lipid storage change, negative = inhibition” value was -10.3% (inactive) and the cell number change came out at 7.23%.

Regarding `CN(C)S(=O)(=O)c1ccc(C(=O)Nc2ccc(S(=O)(=O)NC3=NCCCCC3)cc2)cc1`, the call was inactive.

On to `COc1ccc(-c2ccc(CCC(=O)O)n2-c2ccccc2O)cc1`, for which the outcome was inactive and the cell number change is 6.08%.

Consider `C=CCn1c(=S)[nH]c2cc(C(=O)NCCc3ccc(S(N)(=O)=O)cc3)ccc2c1=O`, for which the “lipid storage change, negative = inhibition” value was 3.58% (inactive) and the cell number change was 16.5%.

In the case of `CC(OC(=O)Cc1c(F)cccc1Cl)C(=O)NC1CCCCC1C` (stereo unspecified), the Potency was 16.4 µM (active) and the cell number change was determined as -24.1%.

Regarding `COC(=O)C1=CN(c2cccc(C(F)(F)F)c2)C=C(C(=O)OC)C1c1ccc(O)c(OC)c1`, the “lipid storage change, negative = inhibition” value was 2.64% (inactive) and the cell number change was -17.2%.

For the compound `COc1ccc(C)cc1NC(=O)C1CCN(S(=O)(=O)c2cccc3cccnc23)CC1`, the Potency is 10.3 µM (active) and the cell number change is -24.8%.

Take `CC1(C)CSC(=NCc2ccccc2)N1C(=O)c1cccc([N+](=O)[O-])c1`: the “lipid storage change, negative = inhibition” value is 8.87% (inactive) and the cell number change was 13.5%.

As for `O=C(Nc1ccccc1)c1cccc(N2C(=O)C3C4C=CC(C5CC45)C3C2=O)c1` (stereo unspecified), the Potency is 16.4 µM (active) and the cell number change amounted to -4.48%.

In the case of `O=C(Cn1nc(Cc2cccnc2)c2ccccc2c1=O)Nc1cccnc1Cl`, the “lipid storage change, negative = inhibition” value is 3.38% (inactive) and the cell number change is 1.33%.

`CC(=O)Nc1ccc(-n2c(C)ccc2-c2ccccc2)cc1`: the “lipid storage change, negative = inhibition” value is 6.88% (inactive) and the cell number change came to 12.4%.

`O=C(NC(Cc1ccccc1)C(=O)O)/C(=C\c1cccc([N+](=O)[O-])c1)NC(=O)c1ccco1` (stereo unspecified): the compound was classed as inactive.

For `CCOC(=O)c1ccccc1NC(=O)C1CCCO1` (stereo unspecified), the “lipid storage change, negative = inhibition” value is 0.203% (inactive) and the cell number change is 2.7%.

In the case of `COc1cccc(-c2nc(=S)c3c(o2)CCCC3)c1`, the “lipid storage change, negative = inhibition” value was 2.96% (inactive) and the cell number change was found to be 9.57%.

`COc1ccc(-c2cc(=O)oc3cc(OCc4nn[nH]n4)ccc23)cc1`: the “lipid storage change, negative = inhibition” value was 11.3% (inactive) and the cell number change stood at 14.9%.

In the case of `O=S(=O)(c1ccccc1)c1nc(-c2ccccc2)oc1N1CCCC1`, the “lipid storage change, negative = inhibition” value was 1.16% (inactive).

On to `Cc1oc(C(=O)O)cc1COc1cccc2ccccc12`, for which the “lipid storage change, negative = inhibition” value was 16.2% (inactive) and the cell number change was 16.3%.

Regarding `C=C(C)CSc1nnc([C@@H]2CCCN2C(=O)OC(C)(C)C)o1`, the compound was called inactive and the cell number change is 9.31%.

Turning to `O=C(NC1CCN(S(=O)(=O)c2ccc(Cl)c(F)c2)CC1)c1cccnc1`, the “lipid storage change, negative = inhibition” value was -20% (inactive) and the cell number change is -17.9%.

For the compound `C[n+]1ccc(/C=C/c2c[nH]c3ccccc23)cc1`, the Potency was 4.11 µM (active) and the cell number change was 5.59%.

As for `O=C(CS(=O)CC(=O)N(CC(=O)NC1CCCC1)c1ccc2c(c1)OCCO2)Nc1ccc(F)cc1` (stereo unspecified), the outcome was inactive and the cell number change worked out at 11.4%.

As to `Cn1c(C(=O)Nc2ccccc2)cc2sccc21`, the “lipid storage change, negative = inhibition” value was -9.82% (inactive) and the cell number change was -17.5%.

`Cc1ccc(NC(=O)c2ccccc2OCc2c(C)noc2C)cc1S(=O)(=O)N(C)C`: the “lipid storage change, negative = inhibition” value is 3.93% (inactive) and the cell number change was -11.7%.

Turning to `O=C(Nc1ccc(OCC(=O)N2CCOCC2)cc1)c1cncc(Br)c1`, the “lipid storage change, negative = inhibition” value was -3.23% (inactive) and the cell number change amounted to 9.01%.

In the case of `CN(C)c1ccc(C(=O)/C=C/c2cccnc2)cc1`, the “lipid storage change, negative = inhibition” value was -2.87% (inactive) and the cell number change is -3.58%.

For `CCc1ccc(N2C(=O)C3NN=C(C(=O)OCc4ccccc4)C3C2=O)cc1` (stereo unspecified), the “lipid storage change, negative = inhibition” value is -5.22% (inactive) and the cell number change was 22.8%.

In the case of `O=C(COC(=O)c1cc(-c2ccccc2)nc2ccccc12)Nc1ccc2c(c1)OCO2`, the “lipid storage change, negative = inhibition” value was 17.7% (inactive) and the cell number change stood at 2.4%.

Take `CCOc1ccccc1CNCc1ccc(C(=O)O)cc1`: the “lipid storage change, negative = inhibition” value is 16% (inactive) and the cell number change is 10.5%.

For the compound `COc1ccc(OCC(=O)N2CC3(C)CC2CC(C)(C)C3)cc1` (stereo unspecified), the call was inactive.

For the compound `C=CCNC(=S)N1CC2(C)CN(C(=S)NCC=C)CC(C)(C1)C2=O`, the “lipid storage change, negative = inhibition” value is -3.79% (inactive) and the cell number change amounted to 9.2%.

For the compound `CC(=O)N[C@H](C(=O)N[C@@H](C)C(=O)N[C@H](C#N)CC(=O)O)C(C)C`, the call was inactive and the cell number change was found to be 8.31%.

Consider `COc1ccc(NC(=O)c2cccc(N3C(=O)C4C5C=CC(C6CC56)C4C3=O)c2)c(OC)c1` (stereo unspecified), for which the Potency is 5.17 µM (active).

Turning to `Cc1ccccc1Cn1c(C)nc2ccccc21`, the Potency is 10.3 µM (active) and the cell number change is -15.1%.

On to `Cc1c(C(=O)N2CCCC2)sc(NC(=O)c2ccco2)c1C#N`, for which the “lipid storage change, negative = inhibition” value is -12.4% (inactive) and the cell number change was -19.3%.

Regarding `CC(C)Oc1ccc(S(=O)(=O)N2CCOCC2)cc1NC(=O)C1CCCCC1`, the “lipid storage change, negative = inhibition” value was 14.6% (inactive) and the cell number change is 17%.
